# Experimental data from ChEMBL document CHEMBL3988442, “University of Dundee, Small-Polar-MMV Screening Library” (2021).
# Among all 48,000 compounds or so, about 13,000 (27%) showed an effect of 50% or more. The list shows a part of the results.
# System: Wolbachia pipientis
# Assay: Anti-Wolbachia Cell-Based Screen
# Type: functional
# Design: scale not given: in the data most compounds retested in dose-response had high values
# Details: 5 µM
row,Compound,Percent Effect [%]
1,COCCNC(=O)NC(c1ccccc1)c1ccccc1OC (stereo unspecified),3.321
2,Cc1ncc(CC(=O)N2CCCCC2CCN2CCCC2)c(=O)[nH]1 (stereo unspecified),-18.36
3,O=C(Cc1ccc2c(c1)OCO2)N1CCN(c2ccncc2)CC1,-22.19
4,Cc1nc2cc(C3CCN(Cc4cccc(F)c4F)C3)nn2c(O)c1C.O=C(O)CC(O)(CC(=O)O)C(=O)O (stereo unspecified),-10.9
5,Nc1cc(CCC2CN(Cc3cccc(C(=O)O)c3)CCO2)ccn1 (stereo unspecified),106.3
6,c1ccc(-c2cc(CN3CCCC(Cn4cncn4)C3)on2)cc1 (stereo unspecified),156.9
7,Cc1ncc(CC(=O)N2CCCC(COc3ccc(F)cc3)C2)c(=O)[nH]1 (stereo unspecified),33.2
8,Cc1nccnc1N1CCC2(CCCN(C3CCOCC3)C2=O)C1 (stereo unspecified),28.32
9,Cc1cc(C#N)ccc1S(=O)(=O)NCc1cnc(N(C)C)n1C,-10.13
10,CC(C)(C)Nc1c(C2CCN(C(=O)C(C)(C)C)CC2)nc2ccccn12,124.8
11,CCS(=O)(=O)N1CCN(c2cc(-n3cnc(C)c3C)nc(C)n2)CC1,9.656
12,CCOc1cccc2c1OCC(C(=O)NS(=O)(=O)c1ccc(Cl)s1)=C2,108.5
13,CCS(=O)(=O)N1CC[C@@H]2[C@@H](CCC(=O)N2CCc2ccccc2)C1,-12.22
14,O=C(c1ccn(-c2cccc(Cl)c2)n1)N1CCN(C2CC2)CC1,7.351
15,Cc1ccnc(OC[C@]23COC[C@H]2CN(C(=O)c2cnccn2)C3)n1,95.8
16,CC(C)c1nnc(NC(=O)Cc2csc(-c3nnc[nH]3)n2)s1,3.837
17,CC(=O)Nc1ccc(Cl)c(C(=O)N(C)C(C)c2nccs2)c1 (stereo unspecified),18.16
18,O=C(c1ccc(Br)o1)N1CCCCC1Cn1cccn1 (stereo unspecified),0.8504
19,CN(C(=O)CNCCn1cccn1)C1(C#N)CCCCC1,-7.323
20,Cc1cccnc1CNCC1(O)CCCN(CC2CCCCC2)C1=O (stereo unspecified),-7.545
21,CCN1CCC(CC(=O)NC[C@H]2CCc3ccccc3O2)CC1,15.83
22,COCCN1C(=O)[C@]2(CC[C@@H]3CN(S(=O)(=O)CC(C)C)C[C@@H]32)N=C1C,-14.47
23,O=C(O)C(F)(F)F.c1cc(CN2Cc3nnn(CC4CC4)c3C(COCC3CC3)C2)co1 (stereo unspecified),1.787
24,Cc1cnn(CC2CCCN2C(=O)c2ccccc2-n2cnnn2)c1 (stereo unspecified),114.3

row,Compound,Percent Effect [%]
1,N#Cc1ccc(F)c(CN2CCCC2Cn2cncn2)c1 (stereo unspecified),0.2616
2,CN(CC1CCCCO1)c1nc(-c2cccnc2)nc2c1CCNC2 (stereo unspecified),-24.82
3,CNc1nc(C(=O)N2CCN(c3ccc(Cl)c(Cl)c3)CC2)cs1,91.42
4,CC(C)c1nn(C)c(N2CCOCC2)c1CNCC(=O)N(C)C,-5.66
5,CCc1nc2c(NCC3COc4ccccc4C3)ncnc2o1 (stereo unspecified),-41.62
6,N#CC1(C(=O)NCCCNc2ccc(C(F)(F)F)cn2)CCCC1,-0.7429
7,Cc1ccc(C(=O)N2C[C@@H]3CCN(c4cccnc4)C[C@@H]3C2)cn1.O=C(O)C(F)(F)F,4.1
8,CC(NCCn1cccn1)c1cc(F)ccc1F (stereo unspecified),17.19
9,COCC(=O)N1C[C@@H](O)[C@H](N2CCN(c3ccccc3)CC2)C1,143.5
10,COc1ccc(S(=O)(=O)C(F)(F)F)cc1NC(=O)CSCC#N,5.684
11,COc1c(CNC2CCCc3ccccc32)c(C)nn1C (stereo unspecified),-3.62
12,Cc1ccccc1CNC(=O)N1CC[C@@H]2CN(C)S(=O)(=O)[C@@H]2CC1,-7.794
13,O[C@@H]1CCN(c2ccc3c(Cl)ccnc3c2F)C1,-13.88
14,CC(C)Oc1cccc(C(=O)C2CCCN(C(=O)c3ccccn3)C2)c1 (stereo unspecified),-12.09
15,CN(Cc1csc(-c2cccs2)n1)Cc1ncccc1C(=O)O,6.204
16,COCC(=O)N1CCCn2c(CN3CCCCC3)nnc2C1.O=C(O)C(F)(F)F,-12.43
17,O=c1cc(Cn2ccnc2)nc2n1CCCN(Cc1ccco1)C2,5.269
18,Cc1nn(C)c(Oc2cccc(F)c2)c1NC(=O)C1CCCO1 (stereo unspecified),1.382
19,Fc1ccccc1C1NCCc2cc3c(cc21)OCCO3 (stereo unspecified),96.06
20,CCC(C)Sc1ncc(-c2c(C#N)c(N)nc3c2COCC3)cn1 (stereo unspecified),95.02
21,CS(=O)(=O)N(Cc1ccon1)c1ccc(F)cc1,-1.74
22,CCN1CC2(CCN(C(=O)C3CSC(C)(C)C(=O)N3)CC2)CC1=O (stereo unspecified),-12.94
23,CC(C)c1nc(C2CCCN2CCNS(C)(=O)=O)no1 (stereo unspecified),98.61
24,COC(=O)CC1c2cccnc2C(=O)N1Cc1ccccc1 (stereo unspecified),107.1

row,Compound,Percent Effect [%]
1,Cc1cccnc1NCCNC(=O)C1CCN(Cc2ccco2)CC1,-35.11
2,Cc1c(NC(=O)CN2CCC(Oc3cnccn3)CC2)cnn1C,146
3,CCc1cnc(C)nc1NC(CC)c1ncnn1CC (stereo unspecified),9.184
4,CN(Cc1cc2n(n1)CCCNC2)Cc1cc(-c2ccncc2)no1,4.022
5,Cc1cccc(C(C(=O)N2CC(c3ccncc3)C2)N(C)C)c1 (stereo unspecified),-5.316
6,CCOCCn1c(=O)n(CCC=C(C)C)c2cc(C(=O)O)cnc21,-10.97
7,Cc1nc(C)n(CC2CCCCN2CCCS(N)(=O)=O)n1 (stereo unspecified),-48.39
8,Cc1cc(C(=O)NCC(O)CN2CCCC2=O)ccc1F (stereo unspecified),-5.14
9,O=C(NCC(O)COc1cccc(F)c1)C1(c2ccc(F)cc2)CC1 (stereo unspecified),-1.107
10,c1cc(CNc2ncc(-c3cnccn3)c([C@@H]3CCCO3)n2)ccn1,102
11,COc1cccc2c1OCC(C(=O)N1CCN(CCS(C)(=O)=O)CC1)C2 (stereo unspecified),-9.844
12,O=C(CN1CCNCC1)NCc1ccc2sccc2c1,-21.43
13,COc1cccc(CN2CC[C@H]3[C@@H](C2)[C@H](c2ccsc2)CN3C(C)=O)c1,146.6
14,CS(=O)(=O)CCCN1CCOC2(CCc3ccccc32)C1 (stereo unspecified),-1.468
15,CCNC(=O)C1(Cc2cc(-c3ccccc3)no2)CCCN(C(C)C)C1 (stereo unspecified),86.79
16,O=C(O)C(F)(F)F.c1cc(CN2CCO[C@H]3[C@H](OCC4CCOCC4)CC[C@@H]32)co1,111.9
17,CS(=O)(=O)N1C[C@@H]2COC[C@@H](CC(=O)N3CCCCO3)[C@@H]2C1,-9.378
18,Fc1ccc(F)c(CN2CCC(c3cnccn3)CC2)c1,76.33
19,NC(=O)C1CCN(Cc2cc3c(cc2Br)OCCO3)C1 (stereo unspecified),0.4913
20,CCn1ccc(C(=O)N2CCCN(Cc3ccccc3F)CC2)cc1=O,-3.557
21,O=C1CC2(CCSC2)C(=O)N1CCCc1ccccc1 (stereo unspecified),-8.478
22,Cc1nccnc1N1C[C@H](NC(=O)CNS(C)(=O)=O)[C@@H](C2CC2)C1,-53.3
23,COCc1cc(N(Cc2ccsc2)C2CC2)n2ncnc2n1,-20.66
24,CCN(CC)S(=O)(=O)N1C[C@@H]2CC[C@H](C1)N(Cc1cscn1)C2=O,-30.66

row,Compound,Percent Effect [%]
1,Cn1nnnc1SCCNC(=O)C1CCN(C(=O)C2CCCC2)CC1,4.852
2,OCCN1CCC(CNCc2cn(-c3ccccc3)nn2)CC1,3.58
3,Cn1ccnc1C(=O)N[C@@H]1CN(Cc2ccc(F)cc2)[C@@H]2CCCO[C@@H]21.O=C(O)C(F)(F)F,106
4,CC(C(=O)N1CCCC1)S(=O)(=O)Cc1nc(C(C)(C)C)no1 (stereo unspecified),0.9098
5,Cc1ccsc1C(=O)N1CCCn2c(nc(CN(C)C)cc2=O)C1.O=C(O)C(F)(F)F,-10.18
6,CC(C)NC(=O)c1cc(Br)cc(S(=O)(=O)N2CCOCC2)c1F,-9.649
7,CCOCCN1CCN(CCC(=O)N2CCCCC2)CC1,-4.912
8,CCNC(=O)NC[C@H]1COCc2nc3cc(OC)ccc3n21,0.3029
9,O=C(O)C(F)(F)F.O=C1N(CC2CC2)CCC12CCN(CC1CC1)CC2,11.64
10,Cc1cc(C)nc(NCCSc2cnn[nH]2)n1,5.167
11,O=C(O)C(F)(F)F.O=C([C@H]1CN(Cc2ccoc2)C[C@H]2OCC[C@@H]12)N1CCCCO1,-7.154
12,Cc1nccnc1N1Cc2cnn(Cc3ccc(F)cc3)c2C1,9.58
13,COCCC(=O)N1CCC(c2ccc3c(NC(C)C)n[nH]c3n2)C1 (stereo unspecified),74.92
14,Nc1nc(CNc2nccc(CCC(F)(F)F)n2)cs1,0.6104
15,Cc1noc2nc3c(c(C(=O)/N=c4\[nH]nc(C(C)C)s4)c12)CCC3,96.48
16,COCCn1cc(C(=O)N2CCCC2c2cccc(F)c2)ccc1=O (stereo unspecified),1.276
17,CCOC(=O)C1(Cc2ccccc2)CCCN(Cc2nccn2CC)C1 (stereo unspecified),6.244
18,COc1cc(N2CCN(Cc3ccc(C)o3)C(CCO)C2)nc(N)n1 (stereo unspecified),-10.52
19,CC(=O)Nc1nc(C(=O)NCCOc2ccccc2F)cs1,-9.068
20,COc1ccc(-n2cnc(Cl)c2CO)cc1,99.78
21,NC(=O)CN1CCCC(C(=O)N2CCC(O)(Cc3ccccc3)CC2)C1 (stereo unspecified),12.2
22,Cc1nnsc1C(=O)N1CCCCC1c1cc2nc(C)c(C)c(O)n2n1 (stereo unspecified),136.2
23,Cc1nccn1-c1ccc(C(C)NCc2cc[nH]n2)cc1 (stereo unspecified),-2.741
24,COCC1CN(c2ccc(C)nn2)Cc2cnn(C)c21.O=C(O)C(F)(F)F.O=C(O)C(F)(F)F (stereo unspecified),88.37
